Compound activity from PubChem BioAssay.
SARS PLpro yeast: blocks SARS-CoV papain-like protease in a yeast assay | S. cerevisiae expressing SARS-CoV PLpro, growth rescue | Potency, µM (top dose mostly 32.9 µM), for the others: at the top dose activity, positive = growth rescue, usual class: activators | 330,000 compounds, 0.19% hits | AID 485353; calls by dose curve; further: potency means the concentration at half of the fitted maximal effect; 0% is about no effect; nearly all actives have a fitted effect of over 55% in size
AMA1-RON2 inh: disrupts binding of P. falciparum AMA1 to RON2 | AlphaScreen AMA1-biotinylated RON2 peptide binding | Potency, µM (titrated, usually from 58.2 µM), for the others: at the top dose activity change, negative = inhibition, usual class: inhibitors | 360,000 compounds, 0.2% hits | AID 720542;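 further: potency means the concentration at half of the fitted maximal effect; 0% = vehicle wells and -100% = peptide control; nearly all actives have a fitted effect of over 45% in size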
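AMA1 (3D7) with his tag at 25 nM final met compounds first, then biotinylated RON2 peptide at 25 nM; detection used donor plus acceptor beads, 10 µg/mL apiece, read by AlphaScreen after 30 min at room temperature.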
Shiga toxin inh: Shiga toxin inhibition; Vero cells, Shiga toxin protein synthesis inhibition reporter; inhibition, % at 38.7 µM; 290,000 compounds, 9.2% hits; in the data active means inhibition mostly above about 28%, no sharp cut-off; inactive means mostly below about 43%; further: 0% is about no effect
Pf growth 96h: inhibits malaria parasite growth, 96 h; 320,000 compounds, 6.9% hits; P. falciparum luciferase reporter growth, 96 h; Potency, µM (highest dose often 28.7 µM), for the others: at the top dose activity change, negative = inhibition, usual class: inhibitors; AID 504834; further: potency means the concentration at half of the fitted maximal effect; on the % scale 0 is the no-effect control and ±100 the full control effect
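Delayed-death screen, second-generation endpoint: infected erythrocytes, 2% hematocrit, 0.05% parasitemia final; 96 hours at 37 C, 5% CO2; luciferase detection reagent; luminescence decrease equals reduced growth.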
Cycloheximide cs: counter-screen for Shiga toxin inhibitors: cycloheximide protein synthesis inhibition. cell reporter, cycloheximide protein synthesis inhibition counterscreen. max response, %. 300,000 compounds, 12% hits. AID 2314; in the data active means max response mostly above about 13%, no sharp cut-off; inactive means mostly below about 14%; further: read at 38.3 µM for the half of the compounds with a filed dose; 0% is about no effect
Pf growth 48h: inhibits P. falciparum growth in the first generation, 48 h; P. falciparum luciferase growth in erythrocytes, 48 h; Potency, µM (top dose mostly 28.7 µM), inactives show top-dose activity change, negative = inhibition, actives largely listed as inhibitors; 310,000 compounds, 5.9% hits; AID 504832; further: potency means the concentration at half of the fitted maximal effect; on the % scale 0 is the no-effect control and ±100 the full control effect
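A one-generation exposure of luciferase-tagged malaria parasites in RPMI 1640/Albumax erythrocyte culture, 37 C and 5% CO2. Inhibition is inferred from decreased luminescence after adding detection reagent.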
Numbers without * were called inactive; i = inactive; ? = inconclusive; . = not tested or not shown; [ ] = remark or other dose. The list is not random: actives were taken first. Their share in the collection is about 19%. Unless noted, the call rests on the fitted dose curve; in most records, active means well fitted curve in the direction sought with a large enough effect; inconclusive means small, poorly fitted or top-dose-only effect, or another doubt; inactive means no such curve, though single readings can be large; an effect the other way counts as inactive or inconclusive.

SMILES | SARS PLpro yeast | AMA1-RON2 inh | Shiga toxin inh | Pf growth 96h | Cycloheximide cs | Pf growth 48h
Nc1ccccc1SCc1cn2ccccc2n1 | -21.6% | -5.9% | 55.0* | 179.1% | 67.8* | 228.2%
Cc1ccc(C(=O)NC2CCN(S(=O)(=O)c3ccccc3F)CC2)cc1 | -4.3% | 7.8% | . | 13.1µM* | -3.6 | -5.6%
C[C@@H](NC(=O)c1[nH]cnc1C(=O)Nc1ccccc1F)c1ccccc1 | . | 125.2% | . | . | . | .
Cc1ccccc1CN1CCN(c2nc3ccccc3s2)CC1 | -1.8% | -2.9% | 62.9* | 154.7% | 50.9* | .
CC1CCC(NC(=O)CSc2nncs2)CC1 (stereo unspecified) | 5.9% | 1.4% | . | 37.8% | . | ?
Cc1cccnc1N(C(=O)Nc1cccc(Cl)c1)C1=NCC(C)(C)S1 | ? | 30.4% | 12.3 | ? | -1.0 | ?
CC1=C(C(=O)Nc2ccccc2C(=O)N2CCN(c3ccccc3)CC2)SCCO1 | . | -17.5% | . | . | . | .
COc1cc(C)ccc1S(=O)(=O)NC(=O)C1(C)CCN1C(=O)C1(c2ccc(Cl)cc2)CCC1 (stereo unspecified) | . | -4.8% | . | . | . | .
O=c1[nH]c(N2CCCCC2)nc2ncn(Cc3ccccc3)c12 | 0.5% | 18.3% | 3.1 | ? | -2.5 | -22.8%
CCCOc1ccc(/C=N/NC(=S)Nc2ccccc2[N+](=O)[O-])c(O)c1 | 10µM* | 45.3% | 75.5* | ? | 92.9* | 2.62µM*
COc1ccc(/C=N\NC(=O)c2nn(C)cc2Cl)cc1CN1CCOCC1 | 1.9% | -13.2% | 10.2 | 51.1% | 1.5 | 28.2%
O=C(Nc1ccc(N2CCCCC2)cc1)c1ccc2ccccc2n1 | -3.8% | ? | 77.8* | 122.7% | 28.8* | 344.7%
CCOc1ccccc1CN1CCNC(=O)C1CC(=O)NCc1nc(C)cs1 (stereo unspecified) | ? | 9.6% | -6.5 | 9.28µM* | 0.9 | 4.7%
CC(C)(C)c1ccc(/C=C/C(=O)Nc2cccnc2)cc1 | -3.2% | -5.7% | 70.1* | 4.6% | 28.5* | 12.7%[0.00184 µM]
Cc1ccc(CNC(=O)c2oc3ccc(S(=O)(=O)N4CCOCC4)cc3c2C)cc1 | -0.1% | 8.3% | -8.5 | . | -1.5 | ?
Cn1c(=N)n(CC(=O)C(C)(C)C)c2ccccc21 | 0.3% | -12.4% | 148.1* | 15.9% | 27.0* | ?
CCCCc1c(C)nn(-c2nnc3c4ccccc4n(C)c3n2)c1C | 1.7% | ? | 48.5* | -28.4% | 21.1* | -14.6%
Fc1ccccc1N1CCN(C2CCN(Cc3c[nH]c4ccccc34)CC2)CC1 | 9.4% | 23.9% | 15.8 | 3.7µM* | 24.2 | .
CCCOc1ccc(/C=N/Nc2ccc(C(=O)O)cc2)c(OCCC)c1 | 2.1% | -13.1% | 120.9* | -9.5% | 38.4* | 147.8%
COc1cccc(C(=O)n2c(SC)nc3cc4c(cc32)OCCO4)c1 | -9.0% | -9.8% | 40.4 | 33.5% | 17.1* | 33.8%
CC(=O)N1CCN(c2ccc(NC(=O)c3ccc4c(c3)OCCO4)cc2)CC1 | 7.7% | -3.9% | 19.5 | 0.5% | 15.9 | .
O=C(CNc1cccc2ccccc12)N/N=C/C(Br)=C/c1ccccc1 | -8.6% | 2.3% | -7.6 | 14.7% | -2.1 | 6.6%
CCc1nnc(NC(=O)/C=C/c2cccs2)s1 | 0.2% | 2.9% | 39.9 | 89.0% | 17.5* | 188.4%
Cn1ncc(Cl)c1C(=O)Nc1nnc(C2CC2)s1 | -8.3% | 0.0% | -16.6 | -1.9% | 2.1 | 9.9%
O=C1CC(N2CCC(c3nc4ccccc4o3)CC2)C(=O)N1 (stereo unspecified) | -0.6% | -1.2% | -5.3 | -2.9% | 0.5 | -4.4%
SMILES | SARS PLpro yeast | AMA1-RON2 inh | Shiga toxin inh | Pf growth 96h | Cycloheximide cs | Pf growth 48h
COc1ccccc1N(Cc1ccccc1)S(=O)(=O)c1cccc(C(=O)Nc2ccccn2)c1 | -10.1% | -5.3% | 49.8* | 9.28µM* | 25.4* | 10.4µM*
Cc1[nH]c(=O)[nH]c(=O)c1S(=O)(=O)N1CCCC(C(=O)N2CCN(c3cccc(C(F)(F)F)c3)CC2)C1 (stereo unspecified) | -3.4% | -8.2% | -9.4 | 0.3% | -3.2 | -15.0%
CC(=O)N(CN1C(=O)c2ccccc2C1=O)c1ccccc1 | -0.9% | -10.1% | -3.3 | -1.1% | -1.2 | -3.4%
CC1(C)CC(NC(=O)c2cccc(S(=O)(=O)N(Cc3ccccc3)c3ccccc3)c2)CC(C)(C)N1 | -3.5% | 1.6% | . | 13.1µM* | . | 10.4µM*
c1ccc(CSc2ncn(-c3ccccc3)n2)cc1 | -4.8% | 27.5% | 105.2* | -23.6% | 45.8* | 205.1%
O=C(NCc1ccccc1)C(c1ccc(O)cc1)N(C(=O)Cn1nnc(-c2cccs2)n1)c1ccc2c(c1)OCCO2 (stereo unspecified) | 11.8% | -1.0% | 15.2 | -8.4% | -1.7 | 11.7µM*
CCN(C(=O)COC(=O)c1cc(C)oc1C)c1c(N)n(Cc2ccccc2)c(=O)[nH]c1=O | -1.6% | -5.6% | . | -11.6% | . | ?
CCN(CC)CCOc1cc2c(nn1)Oc1ccccc1N2C | 0.1% | -6.7% | 3.6 | 3.29µM* | 1.7 | 13.1%
COc1ccc(C(=O)O/N=C(/c2ccccc2)c2ccncc2)cc1 | -1.0% | -2.8% | 61.0* | -28.7% | 42.3* | 183.6%
Cc1ccsc1/C=N/Nc1ccc(C(=O)O)cc1 | -5.1% | 28.5% | 4.0 | 0.1% | -2.7 | 25.5%
Cc1sc2ncnc(N3CCN(S(=O)(=O)c4ccc(C(C)(C)C)cc4)CC3)c2c1C | -3.7% | -4.1% | . | . | . | .
Nc1nc(CCl)nc(Nc2ccc3ccccc3c2)n1 | -0.8% | 5.8% | 90.2* | 13.1µM* | 73.6* | ?
Cc1cc[n+](-c2ccccc2)c2ccccc12 | -6.8% | -1.0% | -9.6 | 1.65µM* | 2.6 | 11.7µM*
COc1cc(C(=O)Nc2ccc(C#N)cc2)c([N+](=O)[O-])cc1OC | 1.9% | -7.0% | 3.2 | 10.4µM* | -0.8 | 7.6%
COc1ccc(CNC(=O)c2oc3ccc(S(=O)(=O)N4CCOCC4)cc3c2C)cc1 | -1.2% | 3.7% | -3.4 | ? | 1.5 | 11.7µM*
O=[N+]([O-])c1cccn2cc(-c3ccc(Br)cc3)nc12 | -3.0% | ? | 66.7* | 4.65µM* | 44.3* | ?
Cc1cccc(-n2c(N)cc(=O)nc2SCC(=O)Nc2ccccc2)c1 | 2.0% | -10.5% | 23.3 | -27.0% | -0.4 | .
N/C(=N\S(=O)(=O)c1ccc(Cl)s1)c1ccccc1 | -6.0% | -6.6% | 22.9 | 19.2% | -1.4 | 17.6%
CSc1nc(SCC(N)=O)c2c3c(sc2n1)CN(C)CC3 | 3.8% | -14.8% | -11.9 | 0.586µM* | 0.5 | 3.29µM*
CC(C)c1ccc(/C=N/n2c(-c3ccccc3)n[nH]c2=S)cc1 | 0.2% | 90.7% | . | ? | -3.3 | -0.9%
CCOC(=O)c1cnc2c(OC)cccc2c1Nc1ccc2c(c1)OCCO2 | 0.1% | -4.5% | 27.8* | ? | 28.7* | 2.33µM*
Cc1cccc(C)c1OCC(O)CN (stereo unspecified) | -0.3% | 0.0% | -19.3 | . | -3.1 | 4.3%
CN(C)C1C(=O)c2ccccc2C1=O | 9.2% | -2.7% | 9.0 | 42.2% | -3.0 | -7.0%
O=C(NCCc1cccc(Cl)c1)c1cccs1 | -4.1% | -15.8% | 100.8* | ? | 66.9* | 63.7%
